Rows were chosen to be rich in hits. Some 4.2% of all compounds tested hit in one or more screens of this group.
NALP1 yeast inh = NALP1 inhibition | inhibition, % at 10 µM | AID 2071 | S. cerevisiae NALP1/ASC/caspase-1 growth, X-gal OD620, 72 h | actives 0.61% (n = 280,000); in the data active = inhibition mostly above about 24%, no sharp cut-off; inactive = mostly below about 32%
tim23-1 inh = growth inhibitors of tim23-1 mutant yeast; S. cerevisiae tim23-1 growth, BacTiter-Glo luminescence, 24 h; inhibition, % at 20 µM; actives 1.3% (n = 330,000);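 active = growth inhibition of the mutant yeast at or above 50%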;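 note: temperature-sensitive mutant grown at 25 °C; plate controls were DMSO-treated mutant yeast for no effect and medium wells lacking yeast for full effect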
tim10-1 inh = growth inhibitors of tim10-1 mutant yeast | S. cerevisiae tim10-1 ts strain growth, BacTiter-Glo, 24 h | inhibition, % at 20 µM | actives 2.2% (n = 330,000) | AID 463190;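 active = inhibition of at least 40%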;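 note: mutant grown at 25 °C; 0% = DMSO wells with yeast and 100% = wells holding no yeast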
V-ATPase pH = yeast V-ATPase proton transport regulation by pHLuorin; S. cerevisiae, pHLuorin cytosolic pH fluorescence; response, % at 10 µM; actives 0.37% (n = 350,000); AID 504577; in the data active = response mostly above about 7.3%, no sharp cut-off; inactive = mostly below about 5.4%; note: actives read high
TIM10 inh = TIM10 yeast growth inhibition; S. cerevisiae TIM10 strain growth, BacTiter-Glo luminescence, 24 h; inhibition, % at 10 µM; actives 1.4% (n = 330,000); AID 463195;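 active = inhibition of 40% or more at the single tested concentration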;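 note: wild-type TIM10 isogenic control strain grown at permissive 25 °C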
NALP3 yeast inh = NALP3 inhibition in yeast; Yeast reconstituted NLRP3/ASC/caspase-1, beta-gal luminescence, 24 h; inhibition, % at 10 µM; actives 0.39% (n = 330,000);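 active = inhibition of 50% or more; inactive = inhibition below 50%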;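 note: plate controls were induced DMSO wells for no effect and uninduced yeast grown without galactose for full effect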
tim10 confirm = confirmation of TIM10 yeast growth inhibitors | shares compounds with TIM10 inh | S. cerevisiae tim10 strain growth, BacTiter-Glo luminescence, 24 h | inhibition, % at 10 µM | actives 63% (n = 4,600) | AID 463215;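 active = inhibition of yeast growth at or above a set limit in either of two replicates at 10 µM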;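 note: this counterscreen used the strain with wild-type TIM10; 0% = yeast with DMSO and 100% = medium wells lacking yeast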
* = called active by the depositor; i = inactive; . = no result shown; ! = a repeat was not active.

SMILES	NALP1 yeast inh	tim23-1 inh	tim10-1 inh	V-ATPase pH	TIM10 inh	NALP3 yeast inh	tim10 confirm
CCc1noc(C)c1C(=O)Nc1cc(C(F)(F)F)ccc1-n1cncn1	.	11	16	-1	3	14	.
O=C(Nc1c(C(=O)O)[nH]c2ccc(F)cc12)c1cccc(C(F)(F)F)c1	-7	13	1	2	-6	1	.
Cc1cccc(NS(=O)(=O)c2ccc(C(=O)N3CC(C)OC(C)C3)cc2)c1C (stereo not drawn)	.	2	-3	3	-1	7	.
C/C(CCC(C)C)=N\Nc1ccc(S(N)(=O)=O)cc1[N+](=O)[O-]	2	34	15	3	75*	22	26
Cc1ccc(-c2cc3cccc[n+]3cc2-c2ccc(C)cc2)cc1	4	38	39	0	51*	2	53*
CCOc1ccc(C2CC(c3ccc(F)cc3)n3ncnc3N2)cc1 (stereo not drawn)	22	47	22	1	40*	37	42*
CCN1Cc2c(/C=C/c3ccccc3)nc3ccc(OC)cc3c2N(c2cccc(Cl)c2)C1	11	30	31	-1	24	9	.
COc1ccc(NC(=S)N/N=C2\CC(C)(C)Oc3ccc(O)cc32)cc1	-4	16	35	-3	41*	6	-11
CC1CCN(C(=O)c2ccc(NC3=C(Cl)C(=O)N(Cc4ccccc4)C3=O)cc2)CC1	.	40	22	1	41*	30	42*
Fc1ccc2nncc(SCc3ccccc3Cl)c2c1	.	.	.	0	.	.	.
O=C1OC(c2ccccc2)=C/C1=C/c1cccs1	30	43	12	0	46*	1	-35
Nc1cc(-c2ccccc2)nn1S(=O)(=O)c1ccc(Br)cc1	6	36	24	0	2	27	.
CCOC(=O)CC1(NC(=O)C2CCC(=O)N(Cc3ccccc3F)C2)CCCCC1 (stereo not drawn)	27	-12	-5	-4	11	0	.
COc1ccc(/C=N/NC(=O)CC(=O)NCc2cccnc2)c(OC)c1	.	1	13	0	9	-18	.
Cc1cc2nccc(-c3ccc(OCCCF)cc3)n2n1	-4	9	-6	3	-15	22	.
Nc1nnc(SCCCC(=O)c2ccc(Br)cc2)s1	20	6	11	1	40*	9	-2
Cc1cccc(-c2nc(=S)c3c(o2)CCCC3)c1	-2	35	24	-3	44*	-5	33*
Fc1ccc2nc(Nc3ccccc3)sc2c1	14	24	30	1	43*	20	30
CN1c2ccccc2Oc2nnc(Cl)cc21	6	43	30	3	48*	8	50*
COC(=O)[C@@H](NC(=O)NCCC1=CCCCC1)C(C)C	-5	6	10	-1	49*	5	-16
CC(C)(C)c1ccc(NC(=O)COC(=O)C2(C)CC2(Cl)Cl)cc1 (stereo not drawn)	7	28	13	0	38	24	.
CCCC1CCC(C2=N/C(=C\c3ccc(OC)c(OC)c3)C(=O)O2)CC1 (stereo not drawn)	9	15	32	0	23	-15	.
COc1cc(C(=O)NCCNC(=O)C2CCCNC2=O)cc(OC)c1OC (stereo not drawn)	-2	11	10	-1	40*	15	-12
FC(F)(F)c1cnc(Oc2cccc3ccccc23)c(Cl)c1	34	17	15	-4	6	9	.
O=C(N/N=C/c1ccc(Br)o1)c1ccc2c(c1)OCCO2	26	37	5	-1	56*	35	63*
SMILES	NALP1 yeast inh	tim23-1 inh	tim10-1 inh	V-ATPase pH	TIM10 inh	NALP3 yeast inh	tim10 confirm
CC(=O)OCCCN1C(=O)c2cccc3cc(Br)cc(c23)C1=O	15	22	-9	.	61*	49	1
O=C(Nc1ccc(OC(F)(F)F)cc1)Nc1cccc([N+](=O)[O-])c1	59*	36	29	3	45*	43	34*
Cc1nnc(-c2cccc(Br)c2)c2cn(-c3ccccc3)nc12	.	27	32	1	46*	29	46*
O=C(N/N=C\c1ccc(O)c([N+](=O)[O-])c1)C1COc2ccccc2O1 (stereo not drawn)	-2	11	5	7	9	-34	.
Cc1ccc(S(=O)(=O)c2nc(-c3cccs3)oc2NCCCN(C)C)cc1	24	5	1	0	16	11	.
N/C(=N\OC(=O)/C=C/c1ccccc1Cl)c1ccccn1	3	48	36	-3	51*	7	55*
COC(=O)c1cc(NC(=O)c2cccc(F)c2)cc(C(=O)OC)c1	15	33	2	0	48*	10	31*
Cn1cc(Br)c(NC(=O)/C=C/C(=O)O)n1	-9	17	2	-3	66*	4	3
CC(=O)Nc1cccc(Oc2ncnc3scc(-c4ccccc4)c23)c1	18	43	25	2	48*	12	15
O=C(Nc1ccc(Cl)cc1)N1CCC(c2nc(-c3ccccc3Cl)no2)CC1	23	-6	30	-1	48*	24	19
Cc1csc(SCC(=O)Nc2cc([N+](=O)[O-])ccc2F)n1	.	12	23	1	4	13	.
O=C(Nc1cccnc1)c1ccc([N+](=O)[O-])s1	.	44	14	0	56*	10	53*
O=C(COc1ccccc1[N+](=O)[O-])N/N=C/C=C/c1ccco1	3	30	25	2	8	17	.
COc1ccc(C(=O)OCC(=O)c2ccc3c(c2)NC(=O)CO3)cc1OC	.	-9	-11	-1	-8	7	.
CCN1/C(=C/c2ccc3cc(C)ccc3[n+]2CC)Sc2cc(C)c(C)cc21	15	-4	-10	4	52*	24	79*
COc1cccc(OC)c1OCCCN1CCC(Cc2ccccc2)CC1	.	-11	-10	-2	10	19	.
Cc1nc2sc(C(c3ccccc3)N3CCOCC3)c(O)n2n1 (stereo not drawn)	4	0	-7	1	-4	8	.
COc1ccc(-c2cn3ccccc3n2)cc1OC	8	12	17	-1	8	-1	.
N#CC(Nc1ccccc1)c1ccccc1OCc1ccccc1 (stereo not drawn)	-10	32	18	2	42*	17	15
C/C=C(/C)C(=O)OC1c2c(ccc3ccc(=O)oc23)OC(C)(C)C1OC(C)=O (stereo not drawn)	11	34	39	-3	42*	4	2
CCC1(c2ccc(F)cc2)NC(=O)N(CC(=O)N(C)C2CCS(=O)(=O)C2)C1=O (stereo not drawn)	.	-9	-4	1	-4	5	.

From PubChem BioAssay
